3T3 cytotox – Cytotoxic Profiling in NIH 3T3 Cell Line of Diverse Libraries Using Quantitative High-Throughput Screening | NIH 3T3 viability, CellTiter-Glo ATP luminescence, 48-72 h | 4.3% of 94,000 active | Potency, µM (highest dose often 96.7 µM), for inactives: at the highest dose activity change, negative = cytotoxicity, hits mostly inhibitors; note: nearly all actives have a fitted effect of over 55% in size
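Viability of NIH 3T3 cells after 48 or 72 hr compound treatment at 37 °C was assessed by CellTiter-Glo, with luminescence imaged following a 10 min room-temperature step.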
HEK cytotox – Cytotoxic Profiling in HEK 293 Cell Line of Diverse Libraries Using Quantitative High-Throughput Screening. HEK 293 viability, ATP luminescence (CellTiter-Glo), 48-72 h. 6.6% of 94,000 active. AID 1345083, 2018. Potency, µM (top dose mostly 115 µM), for inactives: top-dose activity change, negative = cytotoxicity, actives largely listed as inhibitors; note: nearly all actives have a fitted effect of over 60% in size
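Pintool-delivered compounds were incubated with HEK 293 cells (250 cells/well) at 37 degree Celsius for 48 or 72 hr. ATP-dependent luminescence (CellTiter-Glo) then reported remaining viable cells.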
Luciferase inh – Firefly luciferase inhibition profiling of diverse chemical library using quantitative high-throughput screening. Luciferin 4-monooxygenase (Photinus pyralis), P08659. purified P. pyralis luciferase, luminescence, biochemical. Potency, µM (highest dose often 115 µM), usual class: inhibitors. 2.5% of 76,000 active. AID 1347043, 2019; note: nearly all actives have a fitted effect of over 65% in size
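FLuc 10nM, D-luciferin 10uM, ATP 10uM, Mg acetate 10mM, Tris acetate pH 7.5, Tween/BSA; cpd qHTS; enzyme added last; CCD luminescence.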
NPR1 antag – Natriuretic polypeptide receptor (hNpr1) antagonism - Primary qHTS | Atrial natriuretic peptide receptor 1 (Homo sapiens), P16066 | HEK293 hNpr1 GloSensor cGMP, ANP-stimulated luminescence | Potency, µM (top dose mostly 46.3 µM), for inactives: at the top dose activity change, negative = inhibition, most hits filed as inhibitors | 1.6% of 76,000 active; calls by dose curve; note: nearly all actives have a fitted effect of over 60% in size
Target sequence (P16066 whole entry, looked up): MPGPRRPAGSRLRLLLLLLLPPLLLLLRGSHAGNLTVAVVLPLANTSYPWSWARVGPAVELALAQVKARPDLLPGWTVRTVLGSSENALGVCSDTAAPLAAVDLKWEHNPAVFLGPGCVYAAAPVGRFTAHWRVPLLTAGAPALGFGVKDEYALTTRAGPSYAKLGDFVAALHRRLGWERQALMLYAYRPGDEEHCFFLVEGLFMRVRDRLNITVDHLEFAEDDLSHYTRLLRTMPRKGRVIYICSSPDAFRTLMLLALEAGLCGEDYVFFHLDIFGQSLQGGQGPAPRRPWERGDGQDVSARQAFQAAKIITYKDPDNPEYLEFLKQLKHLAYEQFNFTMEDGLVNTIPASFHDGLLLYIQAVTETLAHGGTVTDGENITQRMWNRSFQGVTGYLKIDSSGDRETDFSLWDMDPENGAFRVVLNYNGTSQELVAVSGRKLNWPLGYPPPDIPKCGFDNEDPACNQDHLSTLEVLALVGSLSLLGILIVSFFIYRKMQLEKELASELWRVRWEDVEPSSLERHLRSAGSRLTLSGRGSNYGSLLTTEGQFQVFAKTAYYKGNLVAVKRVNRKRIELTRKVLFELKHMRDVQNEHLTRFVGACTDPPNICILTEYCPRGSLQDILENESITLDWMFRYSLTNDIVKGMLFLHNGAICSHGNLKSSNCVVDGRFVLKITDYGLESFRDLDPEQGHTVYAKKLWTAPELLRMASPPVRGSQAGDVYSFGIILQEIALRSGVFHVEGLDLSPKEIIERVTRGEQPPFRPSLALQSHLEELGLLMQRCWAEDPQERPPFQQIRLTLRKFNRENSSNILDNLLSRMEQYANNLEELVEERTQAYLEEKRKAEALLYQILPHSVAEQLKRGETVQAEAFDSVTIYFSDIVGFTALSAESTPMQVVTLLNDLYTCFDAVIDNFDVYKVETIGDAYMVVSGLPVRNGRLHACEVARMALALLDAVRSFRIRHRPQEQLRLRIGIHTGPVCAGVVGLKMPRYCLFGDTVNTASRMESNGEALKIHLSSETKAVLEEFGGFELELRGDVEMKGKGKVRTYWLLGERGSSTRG
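HEK293 cells stably expressing human Npr1 and cGMP GloSensor pGS-40F, loaded 2 h with 2% GloSensor reagent, given compound 30 min at room temperature. Luminescence read before and 20 min after 0.1 nM hNppA.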
Starred values were filed as active, the others as inactive; i = inactive; ? = inconclusive; nt = not tested or not shown; ! = repeats disagree; [ ] = remark or other dose. Rows were chosen to be rich in hits. Some 11% of all compounds tested hit in one or more screens of this group. Unless noted, calls come from the whole dose curve; as a rule, active = well fitted curve in the direction sought with a large enough effect; inconclusive = small, poorly fitted or top-dose-only effect, or another doubt; inactive = no such curve, though single readings can be large; an effect the other way counts as inactive or inconclusive. % is set by controls: 0 for no effect and ±100 for the full control effect; potency is the fitted concentration of half-maximal effect.

SMILES	3T3 cytotox	HEK cytotox	Luciferase inh	NPR1 antag
O=C(NCc1cccnc1)c1ccc2nnc(-c3ccc(OC(F)(F)F)cc3)n2c1	-15%	-3%	nt	nt
O=C(Nc1ccccc1)O[C@@H]1CO[C@H]2[C@@H]1OC[C@@H]2n1nnnc1-c1ccc2c(c1)OCCO2	-26%	-13%	45µM*	-13%
COc1ccc(Cn2c(=O)c(-c3noc(C)n3)c3n(c2=O)CCCCC3)cc1	-3%	-6%	i	17%
CN1CCC2(C1)CN(Cc1ccccc1)c1ccc(C(=O)NCC3CC3)cc12 (centres undefined)	?	112µM*	i	-2%[70.6 µM]
CC1=C[C@@H](CN(C)CCC#N)[C@H](C(C)C)C[C@H]1Cc1nnc(-c2ccc(C)cc2)o1	?	50µM*	i	?
COc1ccc(-c2ccc(C(=O)Nc3ccccc3Cl)cc2)nn1	-27%[138 µM]	?	nt	nt
COc1ccc(-c2cc(N3CCCC(NC(=O)c4ccc(C)cc4C)C3)n[nH]2)cc1 (centres undefined)	-18%	?	16µM*	-16%
CCC1Oc2ccc(NC(=O)Cc3ccc(F)cc3)cc2CN(Cc2cccc(OC)c2)C1=O (centres undefined)	?	?	i	-18%
CCCNC(=O)c1coc(COc2ccc3c(c2)C(c2ccc(F)cc2)N(C(=O)C(C)C)CC3)n1 (centres undefined)	22µM*	?	i	-12%
COc1ccc(C)cc1NC(=O)N1C[C@@H](F)C[C@H]1C(=O)N1CCCCC1	35µM*	1%	i	-13%
O=C(c1cccc2ncccc12)N1CCC2(CC1)Nc1ccccc1NC2=O	-22%	?	i	2%
Cc1nnc2ccc(N3CCCN(C(=O)NC4CCCC4)CC3)nn12	-5%	i	nt	nt
CC1(COc2cccnc2)COc2ccc(C(=O)NCCc3ccccc3)cc2N1 (centres undefined)	?	?	?	8.9µM*
COc1cccc(-c2cc(C(=O)NCCNc3nc(C)cc(=O)[nH]3)[nH]n2)c1	i	-26%	?	11%
O=C(Cc1ccc(N(Cc2ccccc2)C(=O)c2ccco2)cc1)NCc1ccc(F)cc1	?	40µM*	i	-13%
O=C(Nc1ccccc1)C1(CCO)CC12CCOCC2 (centres undefined)	-11%	-5%	nt	nt
O=C1CC2(CCN([S+](=O)([O-])c3ccccc3)CC2)Oc2ccccc2N1	?	?	i	11%
CN(C)c1nccnc1OC1CCN(C(=O)c2ccoc2)C1 (centres undefined)	i	22%	40µM*	3%
COc1ccccc1C(=O)N1CCC(C(=O)N2CCC(c3nc4ncccc4[nH]3)CC2)C1 (centres undefined)	-5%	i	nt	nt
CCOC(=O)C1CCN(C(=O)c2ccc3nnc(C4CCCC4)n3c2)CC1	-31%	-10%	nt	nt
O=C(c1ccc(F)cc1)N1CC(Oc2ccc(-c3nc(-c4ccccc4)no3)cc2)C1	-13%	?	i	-11%
O=C(NCc1cccs1)C1CCCCN1Cc1ccc(-c2ccsc2)cc1 (centres undefined)	25µM*	28µM*	nt	nt
CNC(=O)c1cccc(-c2ccccc2COc2ccc(CCOC)cc2)n1	-13%	?	10µM*	-23%
COc1ccc(NC(=O)CC2CCCN(c3cnn(CC4CC4)c(=O)c3)C2)cc1 (centres undefined)	28µM*	?	i	0%
O=C(CS(=O)(=O)c1ccccc1)N[C@H]1CCN2C(=O)[C@H](Cc3ccc(F)cc3)NC(=O)[C@@H]2C1	-16%	-9%	i	0%
SMILES	3T3 cytotox	HEK cytotox	Luciferase inh	NPR1 antag
C#CCNC(=O)C1CCCN1c1nccc(Nc2ccc(C)cc2)n1 (centres undefined)	-24%[138 µM]	?	nt	nt
O=C(Cn1cccc1-c1nc(-c2ccc3c(c2)OCO3)no1)Nc1cccc(Cl)c1	-14%	-20%	i	-2%
COc1ccccc1CNC(=O)c1ccc2c(c1)C(O)CCCCCN2C (centres undefined)	?	?	i	-14%
OC(c1cccc(C(F)(F)F)c1)c1nc(Nc2ccc(N3CCOCC3)cc2)n[nH]1 (centres undefined)	-16%[138 µM]	?	35µM*	?
Cc1ccccc1-c1nc(-c2c(C)noc2C)cc2cc(CN(C)C)oc12	28µM*	?	i	4%[70.6 µM]
CCN1c2cc(C(=O)Nc3ccc(OC)cc3)ccc2C(=O)N2CCCCCC21 (centres undefined)	?	?	i	6%
OCCC1CCN(c2ccc(-c3nc(CCCc4ccccc4)no3)cn2)CC1	1%	-19%	i	-17%
Cc1cc(OC2CN(Cc3ccc(C(F)(F)F)cc3)C2)ccc1F	?	?	i	-5%[70.6 µM]
COc1ccc(-c2cc(C[C@@H]3CC[C@H](O)[C@@H](CNCc4cccc(Cl)c4)O3)no2)cc1	?	28µM*	50µM*	?
O=C(C1CCCC1)N1CC2(CCN(CC3CC3)C2)Cc2ccccc21 (centres undefined)	45µM*	25µM*	nt	nt
COCc1nnc(C2CC3(CCN(C(=O)c4cccs4)CC3)CN2C)o1 (centres undefined)	-12%	4%	nt	nt
CCCCCNC(=O)C1CCCN1C(=O)c1cccc(-c2cccc(OC)c2)c1 (centres undefined)	?	100µM*	nt	nt
COc1cccc(-c2ccc(CN3CCCC(NC(=O)Cc4ccc(F)cc4)C3)cc2)c1 (centres undefined)	?	32µM*	nt	nt
COCC(=O)N[C@H]1C[C@@H](Cc2cc(-c3ccccc3)on2)C1(C)C	?	?	?	-22%[70.6 µM]
O=C(NC1CCCCC1)c1ccc2nnc(-c3cccc(C(F)(F)F)c3)n2c1	?	32µM*	nt	nt
O=C(C1CCCN1C(=O)Cc1cccc(Cl)c1)N1CCC(N2Cc3ccccc3C2=O)CC1 (centres undefined)	-13%	?	nt	nt
COc1ccc(C(=O)N2CCC[C@H]2c2nc(-c3ccc(OC)cc3)no2)cc1	-22%	?	i	1%
O=C(CCc1ccccc1)N1CC(Oc2ccc(-c3nc(-c4ccccc4)no3)cc2)C1	-18%	?	?	?
Cc1ccc(NC(=O)N2CCc3c(c4ccccc4n3C)C2)cc1C	?	45µM*	?	-20%
O=C(C1CCCN(Cc2cccc(-c3ccsc3)c2)C1)N1CCC(Cc2ccccc2)CC1 (centres undefined)	?	40µM*	nt	nt
CC(C)C[C@@H]1N[C@H](C(=O)NCc2ccccn2)Cc2c[nH]c3cccc1c23	?	28µM*	i	-18%[70.6 µM]
Cc1cc(C)c(CNC(=O)c2nc(-c3cccc(C(F)(F)F)c3)cc3[nH]ccc23)c(=O)[nH]1	?	40µM*	i	-16%
CC1=C[C@@H](CN2CCN(c3ncccn3)CC2)[C@H](C(C)C)C[C@H]1Cc1nnc(COc2ccc(F)cc2)o1	40µM*	25µM*	i	-25%
CCCNC(=O)C1c2ccccc2C(=O)N(C2CCCCC2)C12CCCCC2 (centres undefined)	?	40µM*	i	2%
Cc1nn(-c2ccc(F)cc2)c(Oc2ccc(F)cc2F)c1CCC(=O)NC(C)C	?	?	i	-6%
Cc1c(F)cccc1NC(=O)N1CCCC(c2noc(COc3ccccc3)n2)C1 (centres undefined)	?	?	11µM*	-25%
Cc1cccc(NC(=O)Cn2c(-c3cccc(Cl)c3)nc(C)c(CCO)c2=O)c1	?	40µM*	i	-14%
CN(Cc1ccc2nonc2c1)C(=O)C1CCN(C(=O)C2CCCC2)CC1	40µM*	?	i	0%

Assay outcomes deposited in PubChem BioAssay by National Center for Advancing Translational Sciences (NCATS).
